Results published in PubChem BioAssay (NCI).
About 83,000 compounds went through this panel and 20% of them were active in at least one assay; those are over-represented in the sample as a whole.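 Negative percent growth values reflect cell death: -40 means 40% of the cells present at the start died, and -100 means all died.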 A number with no mark means an inactive call. Calls of active or inactive are those of the source. The calls were made as follows: active = growth percent below 10; inactive = the rest.

Each compound was assayed on COLO 205 colon (assay: NCI-60 one-dose screen, 48 h (100 = growth as untreated, 0 = no growth, -100 = all killed)). Details: 10 µM unless noted.

Compound	growth
Cc1ccc(-c2onc3c(=O)[nH]nc(-c4ccccc4)c23)cc1	7.07% (active)
O=C1CSC(=S)N1CCc1ccc(O)cc1	106%
CNC(=O)c1cc(Oc2ccc(NC(=O)Nc3ccc(Cl)c(OC(F)(F)F)c3)c(F)c2)ccn1	6.8% (active)
N#C/C(=C\c1ccc(-c2ccc(Cl)c(Cl)c2)o1)c1nc(-c2ccco2)cs1	106%
O=S(=O)(Nc1ccc(OC(F)F)cc1)c1ccc(-c2cnc(C3CC3)o2)cc1	97.2%
O=C1Nc2cc(-c3ccc(O)cc3)ccc2/C1=C/c1ccc[nH]1	13.7%
CON1C(=O)CC[C@]2(C)[C@H]3CC[C@@H]4C([C@@]5(C)CCC(=O)O5)CC[C@@]4(C)[C@]3(C)CC[C@H]2C1(C)C (some centres undefined)	124%
Cn1cc(C(=O)c2nc(-c3c[nH]c4ccc(Br)cc34)no2)c2cc(F)ccc21	98.3%
COc1ccc(-n2nc(C)c3c(Nc4ccc(NC(=O)Nc5cccc(C(F)(F)F)c5)cc4)ncnc32)cc1	-39.2% (active)
CC(C)C1=C[C@@]23CC[C@@H]4[C@](C)(CCC[C@@]4(C)C(=O)N4CCCNCC4)[C@H]2C[C@@H]1[C@H]1C(=O)CCC(=O)[C@H]13	134%
C#CCOc1ccc2ncnc(N3CCC(NC(=O)CCl)CC3)c2c1	82.5% [8.25 µM]
Cc1ccc(NC(=O)/C=C/c2ccccc2)c(C(N)=O)c1	-21.2% (active)
COc1ccc(/C=C\c2cc(OC)c(OC)c(OC)c2)cc1OC(=O)c1cccc(Cn2cc(CCOC(=O)[C@H](N)Cc3cn(C)c4ccccc34)nn2)c1	-54.5% (active)
O=C1c2ccccc2C(=O)c2c1ccc1[nH]c(-c3cccs3)nc21	103%
CN1CCN(Cc2ccc(NC(=O)c3cncc(C#Cc4cncn5ccnc45)c3)cc2C(F)(F)F)CC1	32.3%
CC(C)(C)c1cc(/C=N\NC(=O)/C=C/C=C/c2ccc3c(c2)OCO3)c(O)c(C(C)(C)C)c1	94%
CCCc1cc(=O)n2c(C(=O)Nc3ccc(F)cc3)c(C(=O)Nc3ccc(F)cc3)sc2n1	71.4% [30 µM]
O=C(O)COc1ccc(Cl)cc1C1CCCCC1	119%
NC(=O)c1cc(Br)ccc1NC(=O)/C=C/c1ccccc1	-4.22% (active)
Cc1nn(-c2ccc(F)cc2)c2ncnc(Oc3ccc(NC(=O)Nc4ccc(Cl)c(C(F)(F)F)c4)cc3)c12	109%

Compound	growth
CSc1nc(-c2cccc(NC(=O)CCl)c2)c(C#N)c(=O)n1C	-20.2% (active)
CCCCN(CCCC)CCCn1c(-c2ccccc2)ccc1-c1ccccc1	61.3%
Cc1c(/C=C/[N+](=O)[O-])ccc2c1[nH]c1ccccc12	82.2%
c1ccc(Cn2cc(-c3nc4ccccc4s3)c3cccnc32)cc1	118%
O=C(N/N=C/c1c[nH]c2ccccc12)c1cc(-c2ccccc2)on1	113%
CCCn1c(=O)[nH]c(N)c([C@H]2c3ccccc3Oc3[nH]c(=O)n(CCC)c(=O)c32)c1=O	86.4%
CC(=O)O[C@H]1[C@@H]2OC(=O)C(CSc3ccccc3)[C@@H]2C[C@H]2O[C@]2(C)CC/C=C(\C)CCC[C@@H]1C (some centres undefined)	29.7%
O=C1Nc2ccc(Br)cc2C12Oc1ccccc1C1CC(c3ccc(F)cc3)=NN12 (centres undefined)	109%
C=C1c2nc3ccccc3n2C=C(c2cccc(Cl)c2)N1Cc1ccc(OC)cc1	95%
C#CC(F)(F)[C@]1(O)CC[C@H]2[C@@H]3CCC4=CC(=O)CCC4=C3[C@@H](c3ccc(C(C)=O)cc3)C[C@@]21C	78.3%
CC(=O)O[C@H]1CC[C@]2(C)[C@H]3CC=C4[C@@H]5CC(C)(C)CC[C@]5(C(=O)NCCNCCNCCN)CC[C@@]4(C)[C@]3(C)CC[C@H]2C1(C)C	-93.1% (active)
COc1ccc(-c2cc(NC(=O)Nc3ccc4ncsc4c3)no2)cc1	125%
CCN(CC)c1ccc(-c2cc(-c3cc(OC)c(OC)c(OC)c3)nc(N3CCOCC3)c2C#N)cc1	5.62% (active)
CC1=CC(=NN=c2cc(C)n([O-])c(C)c2)C=C(C)[N+]1=O	29.8%
Cc1ccc2oc(=O)cc(C3c4ccc([nH]4)C(c4cc(=O)oc5ccc(C)cc45)c4ccc([nH]4)C(c4cc(=O)oc5ccc(C)cc45)c4ccc([nH]4)C(c4cc(=O)oc5ccc(C)cc45)c4ccc3[nH]4)c2c1 (centres undefined)	-80.6% (active)
COc1cc2c(cc1-c1c(C)noc1C)ncc1nc(C3CCOCC3)n([C@@H](C)COC(F)F)c12	26.9%
Cc1[nH]c(-c2cc(N)ccc2Cl)c2c1C(=O)CCCC2	22.6%
O=S(=O)(Nc1ccc(Br)c(Cl)c1)c1ccc(-c2cnc(C3CC3)o2)cc1	-2.39% (active)
C=CC(=O)Nc1cccc(-c2nc(SC)nc(NCCN3CCOCC3)c2C#N)c1	114%
